Experimental data published in PubChem BioAssay (EPA / NIEHS).
“And” between values parts separate entries of the source, which are not always exact repeats. Identical values can stand only once. Records with an inconclusive call do not appear. A structure can be active in one record and inactive in another. The source made the active and inactive calls. How the source made its calls, unless noted: active means hit-call score of the fitted dose curve at least 0.9, where 1 is the maximum; inactive means score below 0.9.

Tests used:
[1] = CCTE_Deisenroth_AIME_384WELL_CTox_Active: Cytotoxicity Assessment (CTOX) in CCTE's 384-well Estrogen Receptor Transactivation Assay with AIME metabolic competence (metabolism positive), Deisenroth Lab (AID 2284037; active means hit-call score of the fitted dose curve at least 0.9, where 1 is the maximum;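 further: chemicals first conditioned 2 h by alginate-bound induced rat liver S9 before cells; activity means signal loss indicating cell death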)
In short: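 Cytotoxicity in VM7Luc4E2 breast cells, 24 hour, measured as protease-substrate fluorescence loss, after 2-hour metabolic conditioning with induced rat hepatic S9 in alginate microspheres. Concentrations 0.002 - 200 uM, 10 points, bidirectional fitting.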

[2] = biological target: Estrogen receptor (Homo sapiens) (UniProt P03372); test: CCTE_Deisenroth_AIME_384WELL_LUC_Inactive: CCTE's 384-well Estrogen Receptor Transactivation Assay without AIME metabolic competence (ERTA luciferase; metabolism negative), Deisenroth Lab (AID 2284038; active means hit-call score of the fitted dose curve at least 0.9, where 1 is the maximum;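 further: VM7Luc4E2 breast cells given medium preincubated 2 h with S9-free microspheres; hits raise estrogen receptor luciferase signal so potencies reflect agonists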)
Sequence of Estrogen receptor (Homo sapiens) (P03372 whole entry, looked up): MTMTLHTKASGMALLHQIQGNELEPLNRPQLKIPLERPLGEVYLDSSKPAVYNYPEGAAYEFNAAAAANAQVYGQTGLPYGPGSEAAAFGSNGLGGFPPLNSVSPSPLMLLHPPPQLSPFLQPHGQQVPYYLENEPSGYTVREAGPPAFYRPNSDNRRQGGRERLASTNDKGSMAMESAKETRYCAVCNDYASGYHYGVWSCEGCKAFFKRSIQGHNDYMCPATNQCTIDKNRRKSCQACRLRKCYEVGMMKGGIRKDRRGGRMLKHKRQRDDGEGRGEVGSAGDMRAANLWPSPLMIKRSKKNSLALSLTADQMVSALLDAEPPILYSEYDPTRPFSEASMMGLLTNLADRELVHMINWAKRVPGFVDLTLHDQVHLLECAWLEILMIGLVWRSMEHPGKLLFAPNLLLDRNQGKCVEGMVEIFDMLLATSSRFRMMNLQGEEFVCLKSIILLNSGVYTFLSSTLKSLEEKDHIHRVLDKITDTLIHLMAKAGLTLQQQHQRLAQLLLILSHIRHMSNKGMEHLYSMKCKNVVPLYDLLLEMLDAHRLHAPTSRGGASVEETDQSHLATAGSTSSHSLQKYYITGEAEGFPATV
In short: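 Metabolism-negative mode: AIME lids stamped in alginate-water, no hepatic S9. 2 h chemical incubation → medium onto VM7Luc4E2 ERTA, 24 h. Readout luciferase luminescence; gain-of-signal fit vs 17beta-estradiol. Conc. 0.002 - 200 uM.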

[3] = CCTE_Deisenroth_AIME_384WELL_CTox_Inactive: Cytotoxicity Assessment (CTOX) in CCTE's 384-well Estrogen Receptor Transactivation Assay without AIME metabolic competence (metabolism negative), Deisenroth Lab (AID 2284039; active means hit-call score of the fitted dose curve at least 0.9, where 1 is the maximum;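 further: cell viability via live-cell protease substrate cleaved to fluorescent probe; cells exposed 24 h to medium preincubated 2 h with alginate-water beads without S9; loss of fluorescence signal means loss of viability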)
In short: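 Fluorescent protease-substrate viability readout after 24 h exposure of VM7Luc4E2 cells to conditioned medium. Chemicals (0.002–200 uM) first sat 2 h over alginate-water beads, no S9. Data fitted bidirectionally, loss of signal meaning viability loss.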

[4] = biological target: Estrogen receptor (Homo sapiens) (UniProt P03372); test: CCTE_Deisenroth_AIME_384WELL_LUC_Shift: CCTE's 384-well Estrogen Receptor Transactivation Assay with AIME metabolic competence data shift (ERTA luciferase; difference in metabolism positive and negative), Deisenroth Lab (AID 2284041);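 further: shift is response with S9 minus without S9 so positive means metabolism raised ER signal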
In short: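 Test chemicals (0.002–200 uM, 10-point) were pre-incubated 2 h with alginate microspheres containing phenobarbital/beta-naphthoflavone-induced male Sprague Dawley rat liver S9 or water, then medium was transferred to VM7Luc4E2 cells for 24 h luciferase readout; shift = S9-positive minus S9-negative normalized response.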

[5] = CCTE_Shafer_MEA_dev_firing_rate_mean: CCTE's Neural Network Formation Assay for Mean Firing Rate, Shafer Lab (AID 2284031);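 on AC50: curve fitted for loss of firing so AC50 reflects decreased mean firing rate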
In short: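 Extracellular spike frequency, AUC over DIV 5–12 recordings, in rat cortical neuron MEA cultures dosed from plating; loss direction vs DMSO.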

[6] = CCTE_Shafer_MEA_dev_active_electrodes_number: CCTE's Neural Network Formation Assay for Number of Active Electrodes, Shafer Lab (AID 2284040; active means hit-call score of the fitted dose curve at least 0.9, where 1 is the maximum;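 on AC50: potency for loss of active electrodes versus DMSO so lower counts are hits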)
In short: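 Developing rat cortical networks on MEAs, exposed DIV 0–12. Value is the AUC of active-electrode counts (≥5 spikes/min) from days 5, 7, 9, 12, relative to DMSO.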

[7] = CCTE_Shafer_MEA_dev_burst_rate: CCTE's Neural Network Formation Assay for Burst Rate, Shafer Lab (AID 2284042);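 on AC50: potency for loss of burst rate below DMSO control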
In short: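 Exposure ran continuously over 12 days of network development in rat cortical cultures, with compound refreshed during full media changes on DIV 5 and 9. Single-electrode bursts per recording time, well-mean over active electrodes, trapezoidal AUC across days 5–12, fitted downward relative to DMSO.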

[8] = CCTE_Shafer_MEA_dev_bursting_electrodes_number: CCTE's Neural Network Formation Assay for Number of Bursting Electrodes, Shafer Lab (AID 2284043; active means hit-call score of the fitted dose curve at least 0.9, where 1 is the maximum;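 on AC50: potency is for loss of bursting electrodes relative to DMSO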)
In short: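 Number of electrodes reaching ≥1 burst every 2 min was recorded at DIV 5, 7, 9 and 12 and collapsed as trapezoidal area under the curve. Cultures were rat cortical neurons on MEA plates, dosed continuously from plating with medium and treatment refreshed on DIV 5 and 9.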

[9] = CCTE_Shafer_MEA_dev_per_burst_interspike_interval: CCTE's Neural Network Formation Assay for Burst Interspike Interval, Shafer Lab (AID 2284044);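 further: mean spike spacing inside bursts as AUC over recordings on days 5 7 9 12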;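 on AC50: potency for a decrease of within-burst interspike interval below DMSO level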
In short: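 Spontaneous activity of maturing rat cortical networks is recorded on DIV 5, 7, 9 and 12 under chronic compound exposure beginning at plating. Endpoint: burst interspike interval well-mean, collapsed into trapezoidal AUC and fitted in the negative direction relative to DMSO.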

[10] = CCTE_Shafer_MEA_dev_burst_duration_mean: CCTE's Neural Network Formation Assay for Mean Burst Duration, Shafer Lab (AID 2284045);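 on AC50: curve fitted for loss meaning shorter burst duration than DMSO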
In short: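 Mean single-electrode burst duration (first to last spike), averaged over bursting electrodes per well, then integrated as area-under-curve across recordings at days 5, 7, 9 and 12. Rat cortical cultures on MEAs, compound present from plating, refreshed at feeds.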

[11] = CCTE_Shafer_MEA_dev_interburst_interval_mean: CCTE's Neural Network Formation Assay for Mean Interburst Interval, Shafer Lab (AID 2284046);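 further: well-mean interburst interval of bursting electrodes as AUC over four recording days; curve fitted for decrease in interburst interval relative to DMSO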
In short: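 Primary rat cortical neurons on PEI-coated 48-well MEA plates (laminin added with cells at plating) (16 electrodes/well), exposed from plating day 0 with renewal at DIV 5 and 9. Mean inter-burst interval averaged over bursting electrodes, AUC across days 5, 7, 9, 12; DMSO baseline.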

[12] = CCTE_Shafer_MEA_dev_inter_network_spike_interval_mean: CCTE's Neural Network Formation Assay for Mean Inter-network Spike Interval, Shafer Lab (AID 2284047)
In short: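 Mean time between consecutive network-spike peaks, recorded extracellularly (adaptive spike detection) on DIV 5, 7, 9 and 12, summarized as trapezoidal AUC. Rat cortical cultures on MEAs dosed continuously days 0–12, re-dosed at feeds; loss-of-signal fit relative to DMSO.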

[13] = CCTE_Shafer_MEA_dev_network_spike_number: CCTE's Neural Network Formation Assay for Number of Network Spikes, Shafer Lab (AID 2284048);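 further: synchronized bursts across electrodes counted on days 5 7 9 12 and integrated as AUC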;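 on AC50: fit as a loss of signal meaning fewer network spikes than DMSO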
In short: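 Number of network spikes (coordinated firing across electrodes) recorded on days 5, 7, 9 and 12 and summarised as area under the curve. Rat cortical cultures on MEA, continuous compound exposure with full medium/treatment exchange at DIV 5 and 9.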

[14] = CCTE_Shafer_MEA_dev_network_spike_peak: CCTE's Neural Network Formation Assay for Mean Number of Electrodes in Network Spike, Shafer Lab (AID 2284049);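 on AC50: fitted for loss of signal meaning fewer electrodes in network spikes than DMSO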
In short: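 Rat cortical primary culture, 1.5 x 10^5 cells/well, 48-well MEA (16 electrodes/well). Dosing day 0 through DIV 12, full media/compound exchange DIV 5, 9. AxIS adaptive spike detection; AUC over days 5/7/9/12; loss-of-signal vs DMSO.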

[15] = system: DIO2 (gene 1734); test: CCTE_GLTED_hDIO2: CCTE's human Deiodinase 2 (DIO2) Inhibition Assay, Great Lakes Toxicology and Ecology Division (GLTED) Lab (AID 2284050; active means hit-call score of the fitted dose curve at least 0.9, where 1 is the maximum)
In short: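 Triplicate cell-free incubations (3 h) of human DIO2 with chemical preceded colorimetric Sandell-Kolthoff quantitation of liberated iodide; DMSO served as negative control for curve fitting.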

[16] = CCTE_Shafer_MEA_dev_spike_duration_mean: CCTE's Neural Network Formation Assay for Mean Spike Duration, Shafer Lab (AID 2284051);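 further: mean network spike duration pooled as area under curve over DIV 5 to 12 recordings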;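 on AC50: potency for a decrease in mean network spike duration versus DMSO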
In short: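 Spontaneous activity was recorded on days 5, 7, 9 and 12 from rat cortical cultures grown on microelectrode arrays and dosed continuously from day 0, with media and compound renewed after the DIV 5 and 9 recordings. Network-spike duration was collapsed by area under the curve.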

[17] = CCTE_Shafer_MEA_dev_network_spike_duration_std: CCTE's Neural Network Formation Assay for Standard Deviation of Network Spike Duration, Shafer Lab (AID 2284052);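 further: hits are decreases in network spike duration SD versus DMSO vehicle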
In short: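 Network spike duration variability was collapsed across recordings on days 5, 7, 9 and 12 by trapezoidal area-under-curve and fitted downward against DMSO. Cultures were rat cortical neurons on PEI-coated MEA plates, dosed continuously from plating, refed with compound DIV 5/9.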

[18] = CCTE_Shafer_MEA_dev_per_network_spike_spike_number_mean: CCTE's Neural Network Formation Assay for Mean Number of Spikes in a Network Spike, Shafer Lab (AID 2284053);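 on AC50: fitted as decrease in spikes per network spike relative to DMSO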
In short: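 Mean spike count within each network spike, taken in a 0.05 s window at its peak, was recorded on days 5, 7, 9 and 12 and integrated as trapezoidal area under the curve. Rat cortical cultures on MEA plates received continuous compound from day 0, refreshed at medium changes on DIV 5 and 9.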

[19] = CCTE_Shafer_MEA_dev_per_network_spike_spike_percent: CCTE's Neural Network Formation Assay for Percent of Spikes in a Network Spike, Shafer Lab (AID 2284054)
In short: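 Metric: fraction of spikes falling in a 0.05 s window at network-spike peaks. Recordings were made on days 5, 7, 9 and 12 and collapsed by trapezoidal AUC. Cultures were rat cortical neurons on MEA plates, dosed continuously from plating, re-dosed at media changes.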

[20] = system: DIO3 (gene 1735); test: CCTE_GLTED_hDIO3: CCTE's human Deiodinase 3 (DIO3) Inhibition Assay, Great Lakes Toxicology and Ecology Division (GLTED) Lab (AID 2284055; active means hit-call score of the fitted dose curve at least 0.9, where 1 is the maximum;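 on AC50: potency is for inhibition seen as loss of released iodide signal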)
In short: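 Steps: incubate adenovirus-produced hDIO3 with chemical for 3 hours; detect freed iodide via cerium-arsenic Sandell-Kolthoff colorimetry; compare with DMSO baseline.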

Measured: AC50

Cc1[nH]c(=O)n(C(C)(C)C)c(=O)c1Cl
active: [4] 66.1 µM
inactive: [1] | [2] | [3]

O=S(=O)(O)C(F)(F)C(F)(F)C(F)(F)C(F)(F)C(F)(F)C(F)(F)C(F)(F)C(F)(F)F
inactive: [5] | [6] | [7] | [8] | [9] | [10] | [11] | [12] | [13] | [14] | [16] | [17] | [18] | [19] | [20]
active: [3] 100 µM | [6] 50 µM | [7] 3.81 µM | [8] 43.1 µM | [14] 50 µM | [15] 95 µM [middle of 4 runs] | [16] 50 µM | [18] 50 µM

O=C(O)COc1ccc(Cl)cc1Cl
active: [6] 50 µM | [8] 30.9 µM | [14] 50 µM
not listed: [1] | [2] | [4] | [15] | [20]
inactive: all other assays above

CC[C@H](C)[C@H]1O[C@]2(C=C[C@@H]1C)C[C@@H]1C[C@@H](C/C=C(\C)[C@@H](O[C@H]3C[C@H](OC)[C@@H](O[C@H]4C[C@H](OC)[C@@H](O)[C@H](C)O4)[C@H](C)O3)[C@@H](C)/C=C/C=C3\CO[C@@H]4[C@H](O)C(C)=C[C@@H](C(=O)O1)[C@]34O)O2 (tested in a mixture with another compound)
inactive: [12] | [19]
active: [5] 0.611 nM and 1.02 nM | [6] 3.93 nM and 1.65 nM | [7] 1.57 nM and 0.778 nM | [8] 3.82 nM and 1.05 nM | [9] 1.37 nM and 2.71 nM | [10] 1.34 nM and 0.41 nM | [11] 12.2 nM and 2.7 nM | [13] 27.5 nM and 2.25 nM | [14] 16.4 nM and 2.37 nM | [16] 3.01 nM and 0.926 nM | [17] 2.28 nM and 0.912 nM | [18] 6.69 nM and 2.06 nM | [19] 0.259 µM

CC(C)N(C(=O)COc1nnc(C(F)(F)F)s1)c1ccc(F)cc1
inactive: [5] | [3] | [6] | [4] | [7] | [8] | [9] | [10] | [11] | [12] | [13] | [14] | [16] | [17] | [18] | [19]
active: [8] 24.5 µM | [14] 23.3 µM | [16] 24.5 µM | [18] 15 µM | [19] 15 µM

O=S1OCC2C(CO1)C1(Cl)C(Cl)=C(Cl)C2(Cl)C1(Cl)Cl (stereo unspecified)
active: [2] 12 µM | [6] 8.87 µM | [7] 8.87 µM | [8] 8.62 µM | [13] 5.95 µM | [14] 8.02 µM | [16] 8.4 µM | [18] 8.24 µM | [19] 4.76 µM
not listed: [15] | [20]
inactive: all other assays above

CCC(C)(NC(=O)c1cc(Cl)c(C)c(Cl)c1)C(=O)CCl (stereo unspecified)
active: [15] 13.2 µM | [20] 41.2 µM

CCCN(CCC)c1c([N+](=O)[O-])cc(C(F)(F)F)cc1[N+](=O)[O-]
inactive: [2] | [4]

CNC(=O)/C=C(\C)OP(=O)(OC)OC
inactive: [1] | [2] | [4]

O=C(O)C(F)(F)C(F)(F)C(F)(F)C(F)(F)C(F)(F)C(F)(F)C(F)(F)F
inactive: [5] | [1] | [3] | [6] | [7] | [8] | [9] | [10] | [11] | [12] | [13] | [14] | [16] | [17] | [18] | [19]
active: [6] 14.1 µM | [14] 13.9 µM

CCC(C)(C)C(=O)OC1=C(c2ccc(Cl)cc2Cl)C(=O)OC12CCCCC2
not listed: [1] | [2] | [3] | [4] | [15] | [20]
inactive: all other assays above

N#Cc1c(Cl)c(Cl)c(Cl)c(C#N)c1Cl
active: [15] 5.63 µM | [20] 0.404 µM

CCOC1Oc2ccc(OS(C)(=O)=O)cc2C1(C)C (stereo unspecified)
active: [1] 100 µM | [3] 100 µM
inactive: [2] | [4]

Clc1ccccc1-c1nnc(-c2ccccc2Cl)nn1
inactive: [1] | [2] | [3] | [4]

CCC(C)Nc1c([N+](=O)[O-])cc(C(C)(C)C)cc1[N+](=O)[O-] (stereo unspecified)
inactive: [1] | [3]
active: [2] 12.4 µM | [4] 8.77 µM

CNC(=O)Oc1cccc(N=CN(C)C)c1
inactive: [1] | [2] | [3] | [4]

CC(C)(C)C(O)/C(=C\c1ccc(Cl)cc1Cl)n1cncn1 (stereo unspecified)
active: [1] 148 µM | [3] 144 µM
inactive: [4]
